Source: PubChem
Tb PYK inh = qHTS of Trypanosoma Brucei Inhibitors. pyruvate kinase (Trypanosoma brucei), Q57TT1. TbPYK enzyme, Kinase-Glo Plus ATP luminescence, 45 min. Potency, µM (titrated, usually from 76.8 µM), most hits filed as inhibitors. actives 0.12% (n = 410,000). AID 624173, 2012; also: nearly all actives have a fitted effect of over 50% in size
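ADP (130 uM final) triggers the TbPYK reaction after compound addition; incubation is 45 min at room temperature. Kinase-Glo Plus is then added and luminescence imaged. Normalized data are fitted to concentration-effect curves.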
LmPK inh = qHTS Assay for Inhibitors of Leishmania Mexicana Pyruvate Kinase (LmPK) | Q27686 | AID 1721, 2009 | actives 0.37% (n = 290,000) | purified LmPK, Kinase-Glo ATP luminescence, 1 h | Potency, µM (doses to about 57.5 µM), most hits filed as inhibitors
Target sequence (Q27686 whole entry, looked up): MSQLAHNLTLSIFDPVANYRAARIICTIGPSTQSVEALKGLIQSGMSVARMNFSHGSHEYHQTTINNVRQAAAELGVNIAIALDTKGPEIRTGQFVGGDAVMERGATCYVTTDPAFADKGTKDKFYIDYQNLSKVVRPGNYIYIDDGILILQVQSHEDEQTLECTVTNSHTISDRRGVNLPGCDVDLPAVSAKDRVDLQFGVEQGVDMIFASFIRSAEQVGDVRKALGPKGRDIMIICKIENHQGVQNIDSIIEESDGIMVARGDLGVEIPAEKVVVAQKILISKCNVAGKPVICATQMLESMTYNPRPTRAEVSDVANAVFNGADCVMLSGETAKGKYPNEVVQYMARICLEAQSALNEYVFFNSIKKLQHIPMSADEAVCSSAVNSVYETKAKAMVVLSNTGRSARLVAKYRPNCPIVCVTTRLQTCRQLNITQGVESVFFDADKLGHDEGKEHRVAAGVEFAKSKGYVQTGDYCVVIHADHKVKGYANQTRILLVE
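Purified LmPK (0.1 nM) with 0.5 mM PEP and 0.1 mM ADP in imidazole buffer pH 7.2 with MgCl2/KCl, 1 h at room temperature. ATP formed was read by luciferase luminescence and normalized to no-enzyme and uninhibited controls.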
Cycloheximide cs = Cycloheximide Counterscreen for Small Molecule Inhibitors of Shiga Toxin; cell reporter, cycloheximide protein synthesis inhibition counterscreen; max response, %; actives 12% (n = 300,000); AID 2314, 2010; in the data active = max response mostly above about 13%, no sharp cut-off; inactive = mostly below about 14%; also: read at 38.3 µM for the half of the compounds with a filed dose
Giardia FBPA inh = qHTS Assay for Inhibitors of Fructose-1,6-bisphosphate Aldolase from Giardia Lamblia | A8B2U2 | purified Giardia FBPA | Potency, µM (series often up to 59.6 µM), usual class: inhibitors | actives 0.71% (n = 290,000); also: nearly all actives have a fitted effect of over 55% in size
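Giardia FBPA (40 nM reagent) was preincubated 10 min at RT with compound (up to 57.5 uM final), then substrate plus GAPDH/TPI/NAD/arsenate coupling system with diaphorase/resazurin was added; resorufin fluorescence (525/598 nm) was read after 20 min.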
Sm TGR block = qHTS Assay for the Inhibitors of Schistosoma Mansoni Peroxiredoxins. purified TGR, DTNB reduction, TNB absorbance 405 nm. Potency, µM (top dose mostly 114 µM), actives largely listed as inhibitors. actives 3% (n = 360,000); also: nearly all actives have a fitted effect of over 60% in size
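TGR 20 nM + NADPH 100 uM (dispensed conc.), cpd preinc 15 min RT; start with NADPH (500 uM addition) then DTNB (15 mM addition). Kinetic TNB absorbance, 405 nm filter. Four-parameter Hill fit across titration.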
Shiga toxin inh = A qHTS for Small Molecule Inhibitors of Shiga Toxin. Vero cells, Shiga toxin protein synthesis inhibition reporter. actives 9.2% (n = 290,000). inhibition, % at 38.7 µM; in the data active = inhibition mostly above about 28%, no sharp cut-off; inactive = mostly below about 43%
Numbers stand for hits; i = inactive; ? = inconclusive; nt = no result shown; + = active, no number; [ ] = remark or other dose. Shown is part of a subset that was picked to be rich in hits. Unless noted, calls follow the shape of the dose curve; as a rule, active = well fitted curve in the direction sought with a large enough effect; inconclusive = small, poorly fitted or top-dose-only effect, or another doubt; inactive = no such curve, though single readings can be large; an effect the other way counts as inactive or inconclusive.

SMILES | Tb PYK inh | LmPK inh | Cycloheximide cs | Giardia FBPA inh | Sm TGR block | Shiga toxin inh
COc1cccc(NC(=O)COc2ccccc2C(N)=O)c1 | i | ? | 40.1 | i | i | 59.9
Cc1cccc(Cc2c(C)nc3nc(SCc4ccccc4C)nn3c2C)c1 | i | nt | nt | nt | i | nt
Cc1cccc(OCCSc2nc3ccccc3n2CC(=O)N2CCOCC2)c1 | i | nt | nt | nt | i | nt
CCn1c2ccccc2c2cc([N+](=O)[O-])ccc21 | i | i | i | i | i | i
CC(=O)Nc1cccc2c1Cc1ccccc1-2 | i | i | 41.3 | i | i | i
COCCNC(=O)c1cc2oc3ccccc3c2n1C | i | i | 62.0 | i | i | 89.5
Nc1nnc(-c2ccccc2F)s1 | i | i | 20.8 | i | i | 86.0
Cc1ccccc1OCC(=O)Nc1ccc2c(c1)C(=O)N(CCC(=O)O)C2=O | i | i | i | nt | i | i
CCCCN(C(=O)Cc1cccs1)c1nnc(-c2cccnc2)s1 | i | i | 20 | i | i | 44
CCOC(=O)c1cn[nH]c1NC(=S)Nc1ccc(Cl)cc1 | i | i | 58 | i | i | 58
CC(=O)Nc1cccc(C(=O)OCC(=O)c2ccccc2Cl)c1 | i | i | 35 | i | i | 125
COc1ccc(OC)c(-n2c(-c3cc(-c4ccc(F)cc4)n[nH]3)n[nH]c2=S)c1 | ? | 14µM | i | i | i | i
O=C(Nc1ccccc1)N1CCCC2(CCN(C(=O)c3cc(C(F)(F)F)cc(C(F)(F)F)c3)CC2)C1 | i | nt | nt | i | nt | nt
O=C(CN1CCCC1)Nc1nnc(-c2cccs2)s1 | i | i | 28 | i | i | 89
CCCOc1ccc(-c2nonc2NC(=O)c2ccco2)cc1OCCC | i | nt | nt | nt | i | nt
C/C(CCc1oc2ccc(Br)cc2c1-c1ccc(C)o1)=N/O | i | i | i | i | 40µM | i
COc1ccccc1CCNC(=O)NC1CCCCC1 | i | i | 17.7 | i | i | i
Oc1ccc(/C=N/Nc2nccnc2Cl)c(O)c1 | ? | 13µM | 49 | i | i | 124
CC(=O)Nc1ccc2c(c1Br)Cc1ccccc1-2 | i | nt | nt | nt | nt | nt
COc1ccc(/C=N/N2C(=O)C3C4C=CC(CC4)C3C2=O)c(OC)c1 (stereo not drawn) | i | i | 45 | i | i | 55
Cc1cc2c(s1)c1cnn(Cc3c(F)cccc3F)c(=O)c1n2C | nt | nt | i | nt | nt | i
CN(C)c1ncc2nc(-c3cn(C)c4ccccc34)c(=O)n(C[C@H]3CCCO3)c2n1 | nt | nt | nt | i | nt | nt
COc1ccc(C(=O)NCC(=O)N/N=C/c2cccc(OC(=O)c3ccco3)c2)cc1OC | i | i | 32.7 | i | i | i
CSCCC(=O)N(C)CC1CCN(CCc2cccc(C(F)(F)F)c2)CC1 | i | i | i | i | i | i
CCOC(=O)c1c(NC(=O)c2cc(-c3ccc(OC)cc3)on2)sc(C)c1C | i | nt | nt | nt | i | nt
SMILES | Tb PYK inh | LmPK inh | Cycloheximide cs | Giardia FBPA inh | Sm TGR block | Shiga toxin inh
COc1cccc2oc3ccc(C#Cc4ccccn4)cc3c(=O)c12 | i | i | 65.5 | i | i | 46.9
COc1ccc(OC)c2sc(N(CCCN(C)C)C(=O)CCS(=O)(=O)c3ccccc3)nc12 | i | nt | nt | nt | 3.2µM | nt
Cc1noc(C)c1-c1cncnc1-n1ccnc1 | nt | nt | nt | i | nt | nt
CCOC(=O)c1sc(NC(=S)NC(=O)c2ccccc2)c(C(=O)OCC)c1C | i | i | i | i | i | i
COC(c1ccccc1)c1nnc(CCC(=O)NCCCc2ccccc2)o1 (stereo not drawn) | i | i | 17 | i | i | i
CCCCCn1c(=O)c(C(=O)Nc2ccccc2C)c(O)c2ccccc21 | i | i | 34 | i | i | nt
COc1ccccc1C(=O)NC(=S)Nc1ccccc1N1CCCC1 | nt | i | 27.6 | nt | ? | i
C=CCn1c(SCC(=O)NCC2CCCO2)nc2scc(-c3ccco3)c2c1=O (stereo not drawn) | i | i | i | i | 7.9µM | i
COc1ccc(/C=C/C(=O)Oc2ccc(/C=N/NC(=O)COc3c(C)cccc3C)cc2)cc1 | nt | i | i | i | i | i
CC[C@@]12CCCN3CCc4c(n(c5ccccc45)[C@](O)(C(=O)OC)C1)C32 (stereo partly drawn) | i | nt | nt | i | nt | nt
Cc1ccsc1C(=O)N1CCCC(CCC(=O)NCc2ccccc2F)C1 (stereo not drawn) | i | i | 15 | i | i | i
CCCC(=O)Nc1cc(-c2nc3cccnc3s2)ccc1C | i | nt | nt | nt | i | nt
CCCc1ccc(OCCNC(=O)CC)cc1 | i | i | 16 | i | i | i
Cc1ccc(-c2nc3ccccn3c2C=O)cc1 | i | ? | 32 | i | i | 66
O=C(N/N=C/c1ccc(Cl)cc1)c1ccc2nc[nH]c2c1 | i | nt | nt | nt | nt | nt
O=C(NC1CCCC1)C(c1cccs1)N(Cc1ccco1)C(=O)c1csnn1 (stereo not drawn) | i | i | i | i | 35µM | i
C=CCN1C(=O)/C(=C\c2ccc(N3CCOCC3)o2)C(=O)NC1=S | ? | i | i | i | 50µM | i
O=C(NCCc1ccccc1)NC1CCCCC1 | i | i | 38.7 | i | i | 52.2
COCc1nc(-c2ccc(-c3ccc(OC)cc3)nc2OC)no1 | i | i | 47 | i | i | +
c1ccc(CCc2nn3c(C4COc5ccccc5O4)nnc3s2)cc1 (stereo not drawn) | ? | i | 24 | i | i | 35
CCCC(=O)Nc1ccc(-c2nc3cc(C)ccc3o2)cc1 | i | i | 31 | i | i | 70
O=S(=O)(c1ccc(N2CCN(c3ccc(F)cc3)CC2)cc1)N1CCCC1 | i | i | i | i | i | i
CC(=O)c1ccc(NC(=O)c2ccccc2-c2ccccc2C(=O)O)cc1 | i | i | i | i | i | i
CCOC(=O)c1csc(NC(=O)c2ccc(OC)c(OC)c2)n1 | i | i | i | i | i | i
CCOC(=O)c1ccc2ncc(C(=O)OCC)c(NCCCN3CCOCC3)c2c1 | i | i | i | i | ? | i
